This is a sample that favours compounds with a hit; in the whole collection about 0.36% have one here.
IMPase inh: qHTS Assay for Identifying the Cell-Membrane Permeable IMPase Inhibitors | Inositol monophosphatase 1 (Rattus norvegicus), P97697 | CHO-M1 cells, IP1 accumulation, HTRF TR-FRET ratio | inhibition (IP1 accumulation), % at 46.1 µM | 120,000 tested, under 10 active | AID 901, 2007; active = well fitted curve in the direction sought with a large enough effect in the signal ratio, not every such curve was filed as active; inconclusive = small, poorly fitted or top-dose-only effect, or a change in a side signal; inactive = no such curve, though single readings can be large or run the other way; the % refers to the signal ratio;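 also: cells stimulated with carbachol in lithium chloride buffer; plate controls were DMSO basal wells for no effect and reference inhibitor wells for full effect; higher means more IMPase inhibition seen as more IP1 and lower FRET ratio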
Target sequence (P97697 whole entry, looked up): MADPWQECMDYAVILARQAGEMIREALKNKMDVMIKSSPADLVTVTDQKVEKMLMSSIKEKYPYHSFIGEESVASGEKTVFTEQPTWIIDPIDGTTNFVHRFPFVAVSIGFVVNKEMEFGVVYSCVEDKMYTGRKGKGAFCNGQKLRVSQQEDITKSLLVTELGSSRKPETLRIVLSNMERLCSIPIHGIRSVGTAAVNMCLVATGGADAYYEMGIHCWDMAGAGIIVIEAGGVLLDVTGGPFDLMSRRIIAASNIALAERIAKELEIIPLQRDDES
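Cellular IMPase inhibition is scored as a rise in cytosolic IP1, detected by competitive TR-FRET between d2-labelled IP1 and a europium anti-IP1 antibody. M1-expressing CHO cells were stimulated with carbachol for 30 min at 37C, with lithium (50 mM LiCl) present in the buffer.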
IMPase Li inh: qHTS Assay for Identifying the Cell-Membrane Permeable IMPase Inhibitors: Potentiation with Lithium | CHO-M1 cells, IP1 TR-FRET (IP-One), carbachol + lithium | Potency, µM (top dose mostly 59.4 µM), for the others: at the top dose activity, negative = IMPase inhibition, hits mostly inhibitors | actives 0.35% (n = 210,000) | AID 1457, 2008; active = well fitted inhibition curve with a large enough effect; inconclusive = small, poorly fitted or top-dose-only effect; inactive = no such curve, though single readings can be large or run the other way;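 also: IP1 builds up when IMPase is blocked and the TR-FRET signal falls; potency is read from the fitted curve at half-maximal effect; plate controls were basal vehicle for no effect and high inhibitor control for full effect; nearly all actives have a fitted effect of over 50% in size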
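Test compounds were applied to CHO-M1 cells previously cultured for 16–30 h at 2000 per well. A small lithium amount accompanied them; after 30 min at 37C, IP1 was quantified by TR-FRET.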
An asterisk follows results filed as active; [ ] = remark or other dose.

Screening CSCCC(Nc1ncnc2ccc(Br)cc12)C(=O)O (centres undefined) returned IMPase inh -27 and IMPase Li inh 10µM*.
For CCc1nc2oc3cc(OC)ccc3c(=O)c2c(=O)n1-c1ccccc1 the results were IMPase inh -1 and IMPase Li inh 24%[38.3 µM].
`CC(C)CCSc1nc2c(c(=O)n(C)c(=O)n2C)n1Cc1ccccc1Cl` gave IMPase inh 12.
Cc1csc(NC(=O)c2cc3c(s2)CCC3)n1 was read as IMPase inh 6 and IMPase Li inh -2%[38.3 µM].
Nc1ccn([C@@H]2O[C@@H](CO)[C@@H](O)[C@H]2O)c(=O)n1 was read as IMPase inh 1.
Screening COc1ccc(-c2nc3cnc(OCc4ccccc4)nc3n(CCC#N)c2=O)cc1 returned IMPase Li inh 22µM*.
`Cc1cc(C)c(OCC(=O)Nc2ccc3c(c2)OCO3)cc1C` gave IMPase inh -7 and IMPase Li inh 10µM*.
For O=C(c1cc2c(s1)-c1ccccc1OC2)N1CCCC1 the results were IMPase inh -15 and IMPase Li inh -7%[38.3 µM].
`O=C1OC(O)C(C(Cl)Cl)=C1Cl` (centres undefined) gave IMPase Li inh 2%.
Screening CCCCOC(=O)c1c(N)n(-c2ccc(OC)cc2OC)c2nc3ccccc3nc12 returned IMPase inh -5.
For COc1ccc(C(=O)Nc2ccc(-c3cc4ccccc4oc3=O)c(C)c2)cc1Br the results were IMPase inh -2.
For N#Cc1c(-c2ccc(Br)cc2)cc(-c2cccnc2)nc1N the results were IMPase Li inh 22µM*.
NS(=O)(=O)c1ccc(NC(=O)c2ccc(-c3ccccc3)cc2)cc1 was read as IMPase Li inh 8.9µM*.
NCC(O)COc1cccc2ccccc12 (centres undefined) was read as IMPase Li inh 5%.
COC(=O)C1=C(C(=O)OC)[C@@H]2N(C)c3ccc(OC)cc3[C@@]23C[C@@H](C(=O)OC)N(S(=O)(=O)c2ccc4c(c2)OCCN4C)C3=N1 was read as IMPase Li inh 10%.
Screening N#Cc1c(-c2ccccc2)nc(-c2ccccc2)[nH]c1=O returned IMPase inh -11 and IMPase Li inh 3.5µM*.
Screening COc1ccc(C(=O)CSc2nc(N)nc(SC)c2C#N)cc1 returned IMPase inh -8 and IMPase Li inh 6.3µM*.
Screening Cc1nn2c3ccccc3n(CC(=O)c3cccs3)c2nc1=O returned IMPase Li inh 4µM*.
`COC(=O)c1cc(NC(=O)c2c(Cl)nc3sccn23)cc(C(=O)OC)c1` gave IMPase inh 2 and IMPase Li inh 11µM*.
Screening Cc1cc(SCC(=O)Nc2ccc(Cl)cc2)nc2ccccc12 returned IMPase inh 5.
Screening CCCCCCCCCCCCCCCCCC(=O)NCC(COP(=O)([O-])OCC[N+](C)(C)C)OCC (centres undefined) returned IMPase Li inh 21%.
For O=C1C(Nc2ccccc2)=CC(c2ccc(Br)cc2)N1c1ccccc1 (centres undefined) the results were IMPase inh 5.
Cc1ccc(-n2nc3c(=S)[nH]nc(C)c3c2C)cc1 was read as IMPase inh inconclusive and IMPase Li inh 4.5µM*.
`O=C(c1ccc(Cl)c(Cl)c1)c1cc(-c2ccccn2)c(N2CCOCC2)s1` gave IMPase inh -19 and IMPase Li inh 10µM*.
For COc1ccc(S(=O)(=O)Nc2ccccc2OC)cc1C the results were IMPase inh -3 and IMPase Li inh 16%[38.3 µM].
O=C(CSc1ccc2nnc(-c3ccc(F)cc3)n2n1)NCC1CCCO1 (centres undefined) was read as IMPase inh 9 and IMPase Li inh 25µM*.
For N#CCCn1c(=O)c(-c2cccc(C#N)c2)nc2cnc(Oc3cccc(Cl)c3)nc21 the results were IMPase Li inh 11%.
N#CCCn1c(=O)c(-c2ccc(Cl)cc2)nc2cnc(Oc3cccc(Cl)c3)nc21 was read as IMPase Li inh 11µM*.
Cc1ccccc1S(=O)(=O)Nc1nc2ccccc2nc1Cl was read as IMPase Li inh 3.5µM*.
Screening O=C(Nc1ccccc1C(=O)O)c1cccc(S(=O)(=O)N2CCCC2)c1 returned IMPase inh -7.
COc1cc(C2C(C(C)=O)=C(O)C(=O)N2CCN(C)C)ccc1O (centres undefined) was read as IMPase inh 2 and IMPase Li inh 4%[38.3 µM].
Screening COc1ccc(C(=O)N=c2sc3ccccc3n2C)cc1OC returned IMPase Li inh 3%.
For O=C(Oc1ccccc1)C1O[C@@H]1c1ccccc1 (some centres undefined) the results were IMPase Li inh 2%.
`COCC(=O)N1CCC2(CC1)CCN(C(=O)NC(C)C)CC2` gave IMPase Li inh -9%.
`C[C@@H]1CC2C3CCC4=CC(=O)C=CC4(C)[C@@]3(F)[C@@H](O)CC2(C)[C@@]1(O)C(=O)CO` (some centres undefined) gave IMPase Li inh -3%.
O=C(C1=C(O)C(=O)N(CCc2ccccc2)C1c1ccncc1)c1cc2ccccc2o1 (centres undefined) was read as IMPase Li inh 4.5µM*.
For COc1cccc(NC(=O)Cn2c(=O)n(CCc3cccc(C)c3)c(=O)c3ccccc32)c1 the results were IMPase inh -7.
COc1ccc(OCC(=O)Nc2cccc(-c3nc4ccccc4o3)c2)cc1 was read as IMPase inh -1 and IMPase Li inh -3%[38.3 µM].
Screening Cc1cccc2cc(C#N)c(SCC(=O)NNC(=O)Cc3ccccc3)nc12 returned IMPase inh -10 and IMPase Li inh inconclusive.
For CCCCc1nc2c(c3c1C[C@H](C)OC3)CN(S(=O)(=O)c1ccc(C#N)cc1)CC2 the results were IMPase Li inh 9%.
For Cc1ccc(-c2cn3cccnc3n2)cc1 the results were IMPase Li inh 10µM*.
Screening CN(C)C1C(=O)C(C(N)=O)=C(O)[C@@]2(O)C(=O)C3=C(O)c4c(O)ccc(Cl)c4C(O)[C@H]3C[C@@H]12 (some centres undefined) returned IMPase Li inh -29%.
Nc1cccc(-c2cn3cccnc3n2)c1 was read as IMPase Li inh -6%.
`CCN(CC)C(=O)c1c(C)[nH]c(=S)c(C#N)c1-c1ccco1` gave IMPase Li inh -2%.
`N#Cc1ccc(CS(=O)(=O)c2ccccc2)cc1` gave IMPase Li inh 13%.
For COc1cc2c(cc1NC(=O)COc1ccc(Cl)cc1Br)oc1ccccc12 the results were IMPase inh -1.
For O=S(=O)(Nc1nc2ccccc2nc1Cl)c1ccc(Cl)cc1 the results were IMPase Li inh -26%.
Screening NS(=O)(=O)c1ccc(NS(=O)(=O)c2ccc(NC(=O)c3ccc(-c4ccccc4)cc3)cc2)cc1 returned IMPase inh -2 and IMPase Li inh 0%[38.3 µM].

Assay outcomes from PubChem BioAssay.
